Records with an inconclusive call do not appear. Values without a mark were called inactive. The source made the active and inactive calls. The call rests on the fitted dose curve; in most records, active means well fitted activation curve with a large enough effect; inconclusive means small, poorly fitted or top-dose-only effect; inactive means flat fitted curve, though single readings scatter.
The compounds below were run against Pyruvate kinase PKM (Homo sapiens) (UniProt P14618) (assay: Confirmation Concentration-Response Assay for Activators of Human Muscle isoform 2 Pyruvate Kinase: for Probe SAR). Settings: purified PKM2, ATP generation, Kinase-Glo luminescence; series mostly up to 57.5 µM; activity change, positive = activation: at the top concentration.
Chain of Pyruvate kinase PKM (Homo sapiens) (P14618 whole entry, looked up, canonical isoform): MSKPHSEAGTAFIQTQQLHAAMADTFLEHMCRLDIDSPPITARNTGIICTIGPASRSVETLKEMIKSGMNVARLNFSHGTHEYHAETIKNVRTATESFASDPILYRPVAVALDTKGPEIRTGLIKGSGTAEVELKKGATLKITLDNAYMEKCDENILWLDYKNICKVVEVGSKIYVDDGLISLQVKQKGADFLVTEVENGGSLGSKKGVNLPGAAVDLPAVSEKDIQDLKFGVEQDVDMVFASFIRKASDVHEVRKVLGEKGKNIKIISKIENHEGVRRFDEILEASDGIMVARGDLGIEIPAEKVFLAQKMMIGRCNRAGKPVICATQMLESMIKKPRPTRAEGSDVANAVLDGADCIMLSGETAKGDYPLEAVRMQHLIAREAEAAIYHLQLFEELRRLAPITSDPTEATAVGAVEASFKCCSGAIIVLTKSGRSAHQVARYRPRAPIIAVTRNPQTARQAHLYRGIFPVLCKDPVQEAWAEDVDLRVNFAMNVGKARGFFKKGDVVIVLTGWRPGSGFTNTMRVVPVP
How it was run: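 Purified hPK-M2 at 0.1 nM final converted ADP (0.1 mM) and PEP (0.5 mM) to ATP over 1 hour at room temperature in imidazole buffer, pH 7.2. ATP formed was measured by Kinase-Glo luminescence, normalized to no-enzyme and uninhibited controls.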
Further: nearly all actives have a fitted effect of over 60% in size.
Potency means the concentration at half of the fitted maximal effect.
Wherever activity change, positive = activation is given: % of control where 0% means no effect.

Structure (SMILES) | activity change, positive = activation [%] | Potency
O=S1(=O)N=C(Oc2cccc(Br)c2)c2ccccc21 | -0.387 | 
CC(=O)Nc1ccc(S(=O)(=O)N2CCN(S(=O)(=O)c3ccc4c(c3)OCCO4)CC2)cc1 |  | 1630 nM (active)
COC(=O)c1ccccc1S(=O)(=O)Nc1ccc(OC)cc1 | 3.45 | 
O=C1CCc2cc(S(=O)(=O)Nc3ccccc3-c3ccccc3)ccc2N1 | 16.8 | 
CNc1cccc(S(=O)(=O)N2CCN(S(=O)(=O)c3ccc4c(c3)OCCO4)CC2)c1 |  | 259 nM (active)
O=C1c2ccccc2C(=O)N1c1ccc2ncccc2c1 | 5.12 | 
Cc1ccc(-c2nc3ccccn3c2Nc2ccccc2C)o1 | 29.2 | 
COc1ccc(N2C(=O)c3ccccc3C2=O)cc1 | 7.73 | 
O=S1(=O)N=C(Oc2cccc(C(F)(F)F)c2)c2ccccc21 | 7.06 | 
COc1ccc(-c2nc3cccc(C)n3c2Nc2ccc(C)cc2)cc1 | 14.6 | 
COc1cccc(N2C(=O)c3ccccc3C2=O)n1 | 15.7 | 
COc1ccc(NS(=O)(=O)c2ccccc2C(=O)O)cc1 | 3.55 | 
O=C1c2ccccc2C(=O)N1c1cccc2cnccc12 | 10.2 | 
O=S1(=O)N=C(Oc2ccccc2-c2ccccc2)c2ccccc21 | -14.7 | 
Nc1cccc(S(=O)(=O)N2CCN(S(=O)(=O)c3ccc4c(c3)OCCO4)CC2)c1 |  | 91.9 nM (active)
Cc1ccc(C)c(O)c1 | 1.47 | 
O=C1c2ccccc2C(=O)N1c1cccc2ncccc12 | 3.32 | 
O=C1CCc2cc(S(=O)(=O)Nc3ccccc3Cl)ccc2N1 |  | 18300 nM (active)
O=C1CCc2cc([S+](=O)([O-])NC3CCOCC3)ccc2N1 | -0.52 | 
